Inconclusive results are not listed. Active and inactive are the calls of the source. Unless noted, calls follow the shape of the dose curve; as a rule, active = well fitted curve in the direction sought with a large enough effect in the repeat runs; inconclusive = weak or mixed curves; inactive = no such curve, though single readings can be large; an effect the other way counts as inactive or inconclusive.
How the values were obtained:
[1] = qHTS assay for small molecules that induce genotoxicity in human embryonic kidney cells expressing luciferase-tagged ATAD5 (AID 651632); settings: HEK293T ATAD5-luciferase induction, 16 h; series mostly up to 83.3 µM; also: nearly all actives have a fitted effect of over 15% in size; also: potency is read from the fitted curve at half-maximal effect
In short: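 Test compounds were delivered by pin tool onto HEK293T reporter cells (2,000/well) expressing ATAD5 fused to luciferase. After 16 hr at 37C, 5% CO2, Amplite was added for 30 min at room temperature and luminescence was measured.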

[2] = qHTS assay for small molecule agonists of the p53 signaling pathway - cell viability (AID 651633; calls by dose curve; also: nearly all actives have a fitted effect of over 30% in size; also: potency is read from the fitted curve at half-maximal effect); settings: p53RE-bla HCT-116 viability, ATP luminescence, 16 h; series mostly up to 83.3 µM
In short: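 Viability counter-read: CellTiter-Glo luminescence (30 min, room temperature) in the same p53RE-bla plates. These plates had been exposed to compounds for 16 h at 37 C.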

[3] = qHTS assay for small molecules that induce genotoxicity in human embryonic kidney cells expressing luciferase-tagged ATAD5 - cell viability (AID 651634; calls by dose curve; also: nearly all actives have a fitted effect of over 25% in size; also: potency is read from the fitted curve at half-maximal effect); settings: HEK293T ATAD5-luc cells viability, CellTiter-Fluor, 15.5 h; series mostly up to 83.3 µM
In short: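 Quantitative high-throughput format. HEK293T cells expressing ATAD5 fused to luciferase were plated at 2,000 cells/well and treated 15.5 hr with compound versus DMSO. Viability was determined by fluorescent live-cell protease substrate, 30 min at 37C.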

[4] = qHTS assay for small molecule disruptors of the mitochondrial membrane potential - cell viability (AID 720634; calls by dose curve; also: nearly all actives have a fitted effect of over 20% in size; also: potency is read from the fitted curve at half-maximal effect); settings: HepG2 viability, ATP luminescence (CellTiter-Glo), 1 h; series mostly up to 83.2 µM
In short: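 Same-well counter-screen: following the MMP dye addition, CellTiter-Glo was added to 1 hr compound-treated HepG2 cells and luminescence read after 30 min at room temperature.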

[5] = qHTS assay for small molecule disruptors of the mitochondrial membrane potential (AID 720635); settings: HepG2 mitochondrial membrane potential, Mito-MPS dye ratio; series mostly up to 83.2 µM; also: potency is read from the fitted curve at half-maximal effect
In short: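 Mitochondrial membrane potential tracked with Mito-MPS dye, red aggregates (ex 540/em 590 nm) against green monomers (ex 490/em 535 nm). Compound treatment 1 hr at 37C, dye 30 min in HepG2.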

[6] = qHTS assay to test for compound auto fluorescence at 590 nm (red) in HepG2 cells (AID 720674); settings: HepG2 autofluorescence, red 540/590 nm, 1 h; series mostly up to 46 µM
In short: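 1 hr compound incubation on HepG2 cells, 37 C, 5% CO2; plate read ex 540 nm / em 590 nm; intensities reported as Rose Bengal sodium equivalents.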

[7] = qHTS assay to test for compound auto fluorescence at 535 nm (green) in HepG2 cells (AID 720675); settings: green autofluorescence 485/535 nm, 1 h; series mostly up to 46 µM
[8] = qHTS assay to test for compound auto fluorescence at 460 nm (blue) in HEK293 cells (AID 720678); settings: blue autofluorescence 405/460 nm; series mostly up to 46 µM
In short: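 Measured: blue fluorescence (Ex 405/Em 460 nm) of compound-treated HEK293 cells, incubated overnight at 37C with 5% CO2 and scaled to triamterene equivalents.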

[9] = qHTS assay to test for compound auto fluorescence at 590 nm (red) in HEK293 cells (AID 720679); settings: red autofluorescence 540/590 nm; series mostly up to 46 µM
In short: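 Using HEK293 cells at 2,000 per well, the screen added 23 nL of each compound after cell attachment and incubated overnight (37C, 5% CO2). The plate reader then captured red-label fluorescence, Ex/Em 540/590nm.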

Measured: Potency

O=[N+]([O-])O[C@@H]1CO[C@H]2[C@@H]1OC[C@@H]2O
inactive: all assays above

O=C(Cn1c(=O)sc2ccc(Cl)cc21)N1CCN(CCO)CC1
inactive: all assays above

OC[C@H]1OC([S-])[C@H](O)[C@@H](O)[C@@H]1O.[Au+] (stereo partly specified)
inactive: all assays above

CC[C@@H](C(=O)[C@@H](C)[C@@H](O)[C@H](C)[C@@H]1O[C@@H]([C@@H](CC)C(=O)O)CC[C@@H]1C)[C@H]1O[C@]2(C=C[C@@H](O)[C@]3(CC[C@@](C)([C@H]4CC[C@](O)(CC)[C@H](C)O4)O3)O2)[C@H](C)C[C@@H]1C
active: [3] 8.41 µM
not listed: [5]
inactive: all other assays above

O=C(O)CC/C=C\CC[C@@H]1[C@@H](N2CCCCC2)[C@@H](O)C[C@@H]1OCc1ccc(-c2ccccc2)cc1
not listed: [5]
inactive: all other assays above

CCOC(=O)Oc1c(OC)cc(C(=O)O[C@@H]2C[C@@H]3CN4CCc5c([nH]c6cc(OC)ccc56)[C@H]4C[C@@H]3[C@H](C(=O)OC)[C@H]2OC)cc1OC
active: [4] 10.1 µM
not listed: [5] | [9]
inactive: all other assays above

O=[n+]1ccn([O-])c2ccccc21
not listed: [7]
inactive: all other assays above

CCNC(=O)[C@@H]1CCCN1C(=O)[C@H](CCCN=C(N)N)NC(=O)[C@H](CC(C)C)NC(=O)[C@@H](Cc1c[nH]c2ccccc12)NC(=O)[C@H](Cc1ccc(O)cc1)NC(=O)[C@H](CO)NC(=O)[C@H](Cc1c[nH]c2ccccc12)NC(=O)[C@H](Cc1cnc[nH]1)NC(=O)[C@@H]1CCC(=O)N1
active: [2] 8.41 µM | [3] 8.41 µM | [4] 29.8 µM | [5] 27.8 µM
not listed: [7]
inactive: all other assays above

N[C@H](CCC(=O)O)C(=O)O
not listed: [5] | [9]
inactive: all other assays above

CN(C)CCCN1c2ccccc2C(C)(C)c2ccccc21
not listed: [5]
inactive: all other assays above

COc1ccc(C(=O)CCC(=O)O)c2ccccc12
inactive: all assays above

O=c1oc2cc(O)ccc2s1
not listed: [5]
inactive: all other assays above

CCN1C(=O)NC(c2ccccc2)C1=O (stereo unspecified)
not listed: [5]
inactive: all other assays above

C[C@H](/C=C/[C@H](C)C(C)(C)O)[C@H]1CC[C@H]2/C(=C/C=C3C[C@@H](O)C[C@H](O)C3)CCC[C@]12C
active: [2] 8.41 µM
not listed: [5]
inactive: all other assays above

CC(=O)N[C@@H]([C@@H](O)[C@H](O)[C@H](O)CO)[C@@H](O)CC(=O)C(=O)O
not listed: [7]
inactive: all other assays above

CC1(C)S[C@@H]2[C@H](NC(=O)[C@H](N)c3ccccc3)C(=O)N2[C@H]1C(=O)OCOC(=O)[C@@H]1N2C(=O)C[C@H]2S(=O)(=O)C1(C)C
not listed: [7]
inactive: all other assays above

C[C@H](N)C(=O)N[C@@H](C)P(=O)(O)O
not listed: [5]
inactive: all other assays above

OCCN1CCN(CC/C=C2/c3ccccc3Sc3ccc(Cl)cc32)CC1
not listed: [5]
inactive: all other assays above

CO[C@H]1C[C@@H]2CC[C@@H](C)[C@@](O)(O2)C(=O)C(=O)N2CCCC[C@H]2C(=O)O[C@H]([C@H](C)C[C@@H]2CC[C@@H](OCCO)[C@H](OC)C2)CC(=O)[C@H](C)/C=C(\C)[C@@H](O)[C@@H](OC)C(=O)[C@H](C)C[C@H](C)/C=C/C=C/C=C/1C
active: [2] 21.1 µM | [3] 29.8 µM | [5] 21.1 µM
inactive: all other assays above

COc1cc(-c2ccc(-[n+]3nc(-c4ccccc4)nn3-c3ccc([N+](=O)[O-])cc3)c(OC)c2)ccc1-[n+]1nc(-c2ccccc2)nn1-c1ccc([N+](=O)[O-])cc1
active: [1] 5.96 µM | [2] 11.9 µM | [3] 29.8 µM
not listed: [5]
inactive: all other assays above

C=C[C@]1(C)C[C@@H](OC(=O)CSCCN(CC)CC)[C@]2(C)[C@H](C)CC[C@]3(CCC(=O)[C@H]32)[C@@H](C)[C@@H]1O
inactive: all assays above

COc1c(O[C@@H]2O[C@H](CO)[C@@H](O)[C@H](O)[C@H]2O)cc2c(c1OC)-c1ccc(SC)c(=O)cc1[C@@H](NC(C)=O)CC2
not listed: [5]
inactive: all other assays above

C[C@]12CCC(=O)C=C1CC[C@@H]1[C@@H]2[C@@H](O)C[C@@]2(C)[C@H]1CC[C@]2(O)C(=O)COP(=O)(O)O
not listed: [5]
inactive: all other assays above

COc1ccc2c(c1)N(C[C@H](C)CN(C)C)c1ccccc1S2
not listed: [5]
inactive: all other assays above

CCCOc1cc(N)ccc1C(=O)OCCN(CC)CC
not listed: [5]
inactive: all other assays above

CC(C)N1CCN(c2ccc(OC[C@H]3CO[C@](Cn4cncn4)(c4ccc(Cl)cc4Cl)O3)cc2)CC1
active: [2] 11.4 µM
not listed: [5]
inactive: all other assays above

CCCCC/C=C\CCC(=O)N[C@H]1[C@H](Oc2c3cc4cc2Oc2ccc(cc2Cl)[C@@H](O[C@@H]2O[C@H](CO)[C@@H](O)[C@H](O)[C@H]2NC(C)=O)[C@@H]2NC(=O)[C@H](NC(=O)[C@@H]4NC(=O)[C@H]4NC(=O)[C@@H](Cc5ccc(c(Cl)c5)O3)NC(=O)[C@H](N)c3ccc(O)c(c3)Oc3cc(O)cc4c3)c3ccc(O)c(c3)-c3c(O[C@H]4O[C@H](CO)[C@@H](O)[C@H](O)[C@@H]4O)cc(O)cc3[C@@H](C(=O)O)NC2=O)O[C@H](CO)[C@@H](O)[C@@H]1O
not listed: [5]
inactive: all other assays above

CCCCc1cc2c(=O)c(C(=O)OC)c[nH]c2cc1OCc1ccccc1
inactive: all assays above

CC(C)=CCC/C(C)=C/C=C/C(C)=C/C=C/C(C)=C/C=C/C=C(C)/C=C/C=C(C)/C=C/C=C(\C)CCC=C(C)C
not listed: [5]
inactive: all other assays above

CN1[C@@H]2CC[C@H]1CC(OC(c1ccccc1)c1ccccc1)C2 (stereo partly specified)
not listed: [5] | [9]
inactive: all other assays above

CN(C)CCC=C1c2ccccc2C(C)(C)c2ccccc21
not listed: [5]
inactive: all other assays above

C[C@]12CC[C@@H]3c4ccc(O)cc4CC[C@H]3[C@@H]1CC[C@@H]2OP(=O)(O)O
not listed: [5]
inactive: all other assays above

CCCCCCCCCCCCCCCCCCCCCCO
inactive: all assays above

CN1CCC(OC(=O)C(Oc2ccc(Cl)cc2)Oc2ccc(Cl)cc2)CC1
not listed: [5]
inactive: all other assays above

CC(=O)O[C@]1(C(C)=O)CC[C@H]2[C@@H]3CCC4=CC(=O)CC[C@]4(C)[C@@]3(F)[C@@H](O)C[C@@]21C
inactive: all assays above

COc1ccc(C[C@H](N)C(=O)N[C@H]2[C@@H](O)[C@H](n3cnc4c(N(C)C)ncnc43)O[C@@H]2CO)cc1
active: [1] 1.06 µM | [2] 5.96 µM | [3] 2.66 µM
not listed: [5]
inactive: all other assays above

CC(=O)Nc1c(I)c(C(=O)N[C@H]2C(O)O[C@H](CO)[C@@H](O)[C@@H]2O)c(I)c(N(C)C(C)=O)c1I (stereo partly specified)
not listed: [7]
inactive: all other assays above

CCN(CC)CCC(=O)N1c2ccccc2Sc2ccc(Cl)cc21
not listed: [5]
inactive: all other assays above

CC(C)(CO)[C@@H](O)C(=O)NCCCC(=O)O
not listed: [5] | [9]
inactive: all other assays above

CC(/C=C/C=C(\C)C(=O)O[C@@H]1O[C@H](CO[C@@H]2O[C@H](CO)[C@@H](O)[C@H](O)[C@H]2O)[C@@H](O)[C@H](O)[C@H]1O)=C\C=C\C=C(C)\C=C\C=C(/C)C(=O)O[C@@H]1O[C@H](CO[C@@H]2O[C@H](CO)[C@@H](O)[C@H](O)[C@H]2O)[C@@H](O)[C@H](O)[C@H]1O
inactive: all assays above
